# Laboratory results: PubChem BioAssay AID463173 (ICCB-Longwood Screening Facility, Harvard Medical School, 2010)
# Out of some 52,000 compounds screened, about 4,300 (8.3%) were called active. Rule as the data show it: active = survival mostly below about 52% (no sharp cut-off); inactive = mostly above about 56%. What follows is part of a selection rich in actives, with near analogues and random picks from the rest.
# Test system: DeltatarO mutant
# Assay: growth inhibition of S. aureus wild type versus tarO mutant, primary screen, teichoic acid synthesis inhibitors, RN4220, OD600 (AID 463173)
# Conditions: OD600, 18 h, hits give low values, screened at 18.75 µg/mL (by protocol)
row,Structure (SMILES),survival
1,CCOc1ccc(NC(=O)C2CC(=O)NC(=Nc3ccc(Cl)c(Cl)c3)S2)cc1 (stereo not given),72% (inactive)
2,O=c1n(Cc2ccc(Cl)cc2)c2ccccc2c2nc(-c3ccccc3)nn12,95% (inactive)
3,O=C(CSc1cn(CCNC(=O)c2ccccc2F)c2ccccc12)Nc1ccccc1F,80% (inactive)
4,COc1cccc(S(=O)(=O)N2CCN(Cc3ccc4c(c3)OCO4)CC2)c1,75% (inactive)
5,Cc1ccc(-c2nc(CS(=O)(=O)CC(=O)NC(C)CCc3ccccc3)c(C)o2)cc1 (stereo not given),63% (inactive)
6,O=C(CSc1n[nH]c(-c2ccccc2)n1)N1CCN(c2ccc(F)cc2)CC1,65% (inactive)
7,Cc1ccccc1-c1nc(CS(=O)CC(=O)N2CCN(c3cc(Cl)ccc3C)CC2)c(C)o1 (stereo not given),30% (active)
8,COc1ccccc1CNc1ccc(-c2nc(-c3cccnc3)no2)cc1[N+](=O)[O-],78% (inactive)
9,Cc1cccc(CC(=O)N2CC(=O)Nc3ccc(Br)cc3C2c2ccc(F)cc2)c1 (stereo not given),43% (active)
10,CCCCc1ccc(NC(=O)CSc2nc3ccccc3nc2N2CCCCC2)cc1,30% (active)
11,CC1=C(C(=O)N(C)C)C(c2ccccc2Cl)NC(=O)N1 (stereo not given),76% (inactive)
12,CCSc1ncc(Cl)c(C(=O)Nc2sc(C(C)=O)c(C)c2C(=O)OC)n1,72% (inactive)
13,N#CSc1ccc2nc(N)sc2c1,66% (inactive)
14,COc1ccc(Cn2ccc3nc(C)c(C(=O)N4CCN(c5ccccc5)CC4)cc3c2=O)cc1,85% (inactive)
15,CCOC(=O)COc1ccc(F)cc1C(=O)c1ccn2nc(-c3ccc(C)cc3)cc2n1,80% (inactive)
16,CN(C(=O)c1cc(-c2ccccc2)on1)C1CCCCC1,91% (inactive)
17,CCc1c(C)sc(NC(=O)c2cc(-c3cccc(Cl)c3)on2)c1C#N,69% (inactive)
18,O=C(Cn1ncc2c3ccccc3n(Cc3cccc(Cl)c3)c2c1=O)NCc1cccs1,99% (inactive)
19,CC(C)CCNC(=O)C1CCN(C(=O)N2CCOc3ccc(Cl)cc32)CC1,52% (inactive)
20,Cc1cc(C)cc(OCC(=O)N(Cc2ccc(Cl)cc2)C2CCS(=O)(=O)C2)c1 (stereo not given),59% (inactive)
21,O=C(CSc1nccn1-c1ccc(F)cc1)Nc1ccc(OC(F)(F)F)cc1,78% (inactive)
22,O=C(CCn1c(=O)c2sccc2n(Cc2ccccc2F)c1=O)NCc1ccc2c(c1)OCO2,84% (active)
23,CCn1ccc2cc(S(=O)(=O)N3CCCN(C(=O)Nc4ccc(C)c(F)c4)CC3)ccc21,73% (inactive)
24,CCN(CC)C(=O)/C(=C\c1ccc(OC)c(OC)c1)n1ccccc1=O,103% (inactive)

row,Structure (SMILES),survival
1,COC(=O)c1ccc(NC(=O)CSc2nc(C)cc(C)c2C(=O)Nc2ccccc2)cc1,44% (inactive)
2,COc1ccc(C(C)=O)cc1CSc1nc(Nc2ccc(F)c(F)c2)c2ccccc2n1,25% (active)
3,CCN(CCCNC(=O)c1cc2c(=O)[nH]c3ccc(C)cc3c2s1)c1ccc(C)cc1,68% (inactive)
4,CCOC(=O)c1ccc(NC(=O)CC2C(=O)N(c3ccc(F)cc3)C(=O)N2Cc2ccc3c(c2)OCO3)cc1 (stereo not given),116% (inactive)
5,Cc1ccc2nc(-c3ccncc3)c(Nc3ccc(C(C)C)cc3)n2c1,75% (inactive)
6,O=C(OC1CSc2nc3ccccc3n2C1)c1ccccc1Cl (stereo not given),95% (inactive)
7,CC(C)(C)c1ccc(OCC(=O)Nc2ccc(C(=O)OC3CCCCC3)cc2)cc1,71% (inactive)
8,CCOC(=O)c1ccc(CN(Cc2ccc(Br)cc2)S(=O)(=O)c2cccc(Cl)c2C)cc1,84% (inactive)
9,O=c1c2oc3ccccc3c2n(Cc2ccc(Cl)cc2)c(=O)n1Cc1ccc2c(c1)OCO2,66% (inactive)
10,Cc1cccc(C)c1OCC(=O)N1CCC(c2nc3ccccc3o2)CC1,86% (inactive)
11,Cc1ccc(CCNS(=O)(=O)c2c(C)nc3sc(C)c(C)n3c2=O)cc1,82% (inactive)
12,Cc1cc(C)cc(NC(=O)C2CCCN2S(=O)(=O)c2ccc3c(c2)CCCC(=O)N3)c1 (stereo not given),83% (inactive)
13,CCCCOc1ccc(C(=O)N(Cc2ccco2)Cc2ccco2)cc1,94% (inactive)
14,CCN(CC)c1ccc(NC(=O)c2sc3nc4c(cc3c2N)CN(C)CC4)cc1,181% (inactive)
15,Cc1cc2ncn(CCC(=O)Nc3ccccc3F)c2cc1C,103% (inactive)
16,CCCC(=O)N(c1ccc2oc3c(c2c1)CCCC3)S(=O)(=O)c1ccc(CC)cc1,39% (active)
17,Cc1ccc2oc(-c3cc(NC(=O)CC(C)C)ccc3Cl)nc2c1,87% (inactive)
18,Cc1cc(C)cc(-n2c(SCC(=O)N3CCCC3)nc3c([nH]c4ccccc43)c2=O)c1,89% (inactive)
19,Cc1cc(C)cc(-n2ccnc2SCC(=O)Nc2nc3ccc(C)cc3s2)c1,52% (active)
20,COC(=O)c1cc2sccc2n1CC(=O)Nc1cc(Cl)ccc1OC,99% (inactive)
21,CC1CCN(c2nc3ccccc3nc2SCC(=O)Nc2ccccc2C(C)C)CC1,-1% (active)
22,COc1ccccc1NC(=O)c1cc(S(=O)(=O)N2CCN(c3ccccc3Cl)CC2)ccc1F,102% (inactive)
23,CCOc1ccc(-c2cc(NC(=O)c3cccc(Cl)c3)c(C(=O)OC)s2)cc1,77% (inactive)
24,Cc1ccc2oc(C(=O)Nc3nnc(CC(C)C)s3)cc(=O)c2c1,63% (inactive)

row,Structure (SMILES),survival
1,COC(=O)c1ccc(NC(=O)c2c(-c3ccccc3)c(-c3ccccc3)nn(C)c2=O)cc1,58% (inactive)
2,COc1ccc(-c2nnn(CC(=O)N(CC(=O)NCc3ccccc3)c3ccc4c(c3)OCCO4)n2)cc1OC,69% (inactive)
3,Cc1ccc(CC(=O)NCc2nc(-c3ccccc3)no2)cc1,77% (inactive)
4,O=C(Cn1c(=O)oc2cc(S(=O)(=O)NCc3ccccc3)ccc21)Nc1cccc(F)c1,78% (inactive)
5,O=C(Cn1ncc2c(Cl)cccc21)NCc1cccc(Cl)c1,110% (inactive)
6,CCOc1ccc(C(=O)CSc2nc3cc(C(=O)NC4CCCC4)ccc3c(=O)n2CC2CCCO2)cc1 (stereo not given),8% (active)
7,O=C(NCc1ccc(Cl)cc1)c1cnc(N2CCCCC2)c2ccccc12,84% (inactive)
8,COc1ccc(C2CC(=O)c3cc(-c4nc(-c5ccc(Cl)cc5)cs4)c(=O)[nH]c3C2)cc1 (stereo not given),167% (inactive)
9,Cc1ccc(CSc2nc(-c3ccc(C(C)(C)C)cc3)nc3cc(=O)[nH]n23)cc1,89% (inactive)
10,CCOc1ccc(NC(=O)c2ccc3c(c2)CCN3S(=O)(=O)CC)cc1,48% (inactive)
11,CCOc1cccc(C(=O)Nc2ccc3oc(-c4ccncc4)nc3c2)c1,70% (inactive)
12,COc1ccc2nc(NS(=O)(=O)Cc3ccccc3)sc2c1,75% (inactive)
13,CCn1ccc2cc(S(=O)(=O)N3CCC(C(=O)NCC(C)c4ccccc4)CC3)ccc21 (stereo not given),94% (inactive)
14,COc1ccc(CN(Cc2ccco2)c2cnc(S(C)(=O)=O)nc2C(=O)Nc2ccc(C)cc2C)cc1,48% (inactive)
15,CC(C)c1ccc2occ(CC(=O)Nc3cccc(C(F)(F)F)c3)c2c1,0% (active)
16,Cc1nn(-c2ccccc2)c2sc(C(=O)NN=C3CCCC3)cc12,109% (inactive)
17,CCOc1ccc(CNC(=O)CCC(=O)N2CC(C)Sc3ccccc32)cc1 (stereo not given),56% (inactive)
18,COc1cc(NC(=O)CSc2ccc(-c3sc(C)nc3C)nn2)cc(OC)c1,6% (active)
19,COc1ccc(S(=O)(=O)c2cn(C)c3cc(N4CCCCCC4)c(F)cc3c2=O)cc1,86% (inactive)
20,CC(=O)c1cccc(NC(=O)Cc2noc3ccccc23)c1,49% (inactive)
21,CNC(=O)c1ccc(CSc2nc3cccnc3n2Cc2cccc(F)c2)cc1,118% (inactive)
22,Cc1ccc2onc(CC(=O)N3CCN(c4cccc(Cl)c4)CC3)c2c1,83% (inactive)
23,Cn1cc(S(=O)(=O)N2CCCC2)cc1C(=O)N1CCN(c2cccc(Cl)c2)CC1,73% (inactive)
24,Cc1cc(C)c(NC(=O)C2CCN(C(=O)N3CC(C)Oc4ccc(Cl)cc43)CC2)c(C)c1 (stereo not given),56% (inactive)

row,Structure (SMILES),survival
1,COc1ccccc1C(=O)NC(=O)Nc1ccc(-n2nc(C(F)(F)F)cc2C(F)(F)F)cc1,59% (inactive)
2,Cc1ccc(NC(=O)CCC(=O)N2Cc3ccccc3Oc3ncccc32)cc1Cl,83% (inactive)
3,Cc1ccc(S(=O)(=O)c2nc(-c3cccc(Cl)c3)oc2NCc2ccccc2)cc1,168% (inactive)
4,CC(=O)Nc1ccc(NC(=O)c2oc3c(c2C)-c2nn(Cc4ccccc4Cl)cc2CC3)cc1,61% (inactive)
5,CCOC(=O)c1cc2c(=O)n3ccccc3nc2n(Cc2ccco2)c1=NC(=O)c1ccc(OCC)cc1,37% (active)
6,CCc1ccc(-n2nc3cc(C)c(NC(=O)c4cc(Cl)ccc4OC)cc3n2)cc1,86% (inactive)
7,CCOC(=O)N1CCN(Cc2nc3cc([N+](=O)[O-])ccc3n2C(C)C)CC1,92% (inactive)
8,O=[N+]([O-])c1cc(-c2nc(-c3ccccc3)no2)ccc1NC1CCCCC1,75% (inactive)
9,Cc1cc(C)cc(Nc2ncnc3sc4c(c23)CCCC4)c1,0% (active)
10,COc1ccc(C2C(=O)N(C3CCC(C)CC3)CC(=O)N2CCC2=CCCCC2)cc1OC (stereo not given),-1% (active)
11,Cc1ccc(NC(=O)CSc2nc3ccccc3nc2N2CCOCC2)cc1,54% (inactive)
12,COC(=O)c1ccccc1NC(=O)Cn1c(=O)n(-c2ccc(Cl)cc2)c(=O)c2c(C)c(C)sc21,86% (inactive)
13,Cc1ccc(NC(=O)N2CCC(CN3CCCCCC3)CC2)c(Cl)c1,84% (inactive)
14,COc1ccc(-c2cc3ccc(O)c(CN4CCCC4)c3oc2=O)cc1OC,116% (inactive)
15,COc1ccc(CCNC(=O)Cn2c(=O)n(-c3ccc(C)c(C)c3)c(=O)c3c(C)c(C)sc32)cc1OC,64% (inactive)
16,Cc1cc(NS(=O)(=O)c2ccc3nc(-c4ccccc4)[nH]c3c2)ccc1Br,-2% (active)
17,O=C(Nc1cccc(C(F)(F)F)c1)N1CCC(CN2CCCCCC2)CC1,83% (inactive)
18,CCn1cc(C2N3CC4(CC)CN2CC(CC)(C3)C4=O)c2ccccc21 (stereo not given),73% (inactive)
19,CCOC(=O)c1cc2c(=O)n3ccccc3nc2n(CC2CCCO2)c1=NC(=O)c1ccccc1C (stereo not given),43% (active)
20,COc1ccc2nc(NC(=O)c3nc(SC(C)C)ncc3Cl)sc2c1,93% (inactive)
21,Cc1c(Cl)cccc1NC(=O)CSc1nc2ncccc2o1,6% (active)
22,COc1ccc(-c2c(C)nn3c(C(F)(F)F)cc(-c4ccccc4)nc23)cc1,62% (inactive)
23,CSc1ccc(C2c3[nH]c4ccccc4c3CCN2C(=O)CCC2CCCC2)cc1 (stereo not given),74% (inactive)
